Source: PubChem BioAssay
Active and inactive are the calls of the source.

Test system: not listed separately
Experiment: blood-stage malaria parasite viability loss – strain 3D7, DAPI fluorescence, 100 nL, primary screen (AID 1184);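 note: parasites grown inside human red blood cells in medium with human serum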
Conditions: P. falciparum 3D7 growth, 3 d, higher = more signal
O=C1C2=CC[C@H]3C(=O)N(c4ccc(F)cc4F)C(=O)[C@H]3[C@H]2[C@H](O)[C@@H]2O[C@H]12 showed a z-score of 0.569. For CC(CCN1CCCc2nc(C)c(C)cc21)=NO[C@@H](C)c1cn([C@H](CO)Cc2ccccc2)nn1, the z-score was 0.221. With CCOC(=O)[C@H](CC(C)C)NC(=O)CCC1CC(OC(=O)NCc2ccc3c(c2)OCO3)CC2(CCCC(COC(=O)NCCOC)O2)O1 (stereo partly specified) the z-score was -1.99. Molecule COCCNC(=O)OCC1CCCC2(CC(OC(=O)NCc3cccc4ccccc34)CC(CCC(=O)N[C@@H](C)C(=O)OC)O2)O1 (stereo partly specified) has a z-score of -1.85. In the case of COC(=O)CC=C[C@@H](C)[C@@H](C=NOC(C)CN1CCCCc2nc(C)c(C)cc21)NS(=O)(=O)c1ccc(C)cc1 (stereo partly specified), the z-score is reported as 0.453. Molecule CCOC(=O)[C@H](CC(C)C)NC(=O)CCC1CC(OC(=O)NCc2ccc3c(c2)OCO3)CC2(CCCC(COC(=O)NCCOc3ccccc3)O2)O1 (stereo partly specified) has a z-score of -1.87. CCN1C(=O)[C@H]2[C@H]3[C@H](O)[C@H](O)CC(=NO[C@H](C)c4cn([C@H](CO)Cc5ccccc5)nn4)[C@@H]3CC[C@H]2C1=O gave a z-score of 1.44. C=CC[C@@H]1C=CC(ON=C(C)C)[C@@H](CO)O1 (stereo partly specified) showed a z-score of 0.367. In the case of CCOC(=O)[C@H](CC(C)C)NC(=O)CCC1CC(OC(=O)NCc2ccc3c(c2)OCO3)CC2(CCCC(COC(=O)NCCc3ccccc3OC)O2)O1 (stereo partly specified), the z-score is reported as -1.88. COC(=O)[C@H](Cc1ccccc1)NC(=O)[C@@H](C)CO showed a z-score of -1.23.

Target: Homeobox protein Hox-A13 (Mus musculus) (UniProt Q62424)
Sequence (Q62424 whole entry, looked up): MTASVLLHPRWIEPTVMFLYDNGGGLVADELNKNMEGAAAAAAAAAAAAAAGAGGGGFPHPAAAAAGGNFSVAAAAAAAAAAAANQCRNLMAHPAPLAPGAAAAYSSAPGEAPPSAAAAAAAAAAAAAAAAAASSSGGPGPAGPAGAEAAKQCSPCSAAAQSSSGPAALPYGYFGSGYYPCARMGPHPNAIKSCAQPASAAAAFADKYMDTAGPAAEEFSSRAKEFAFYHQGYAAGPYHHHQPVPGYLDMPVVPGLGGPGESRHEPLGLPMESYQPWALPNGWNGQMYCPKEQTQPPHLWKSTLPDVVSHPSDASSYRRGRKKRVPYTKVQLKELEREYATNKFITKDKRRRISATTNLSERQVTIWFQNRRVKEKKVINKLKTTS
Experiment: disruptors of Hoxa13 oligonucleotide interaction – biochemical, fluorescence polarization, labeled oligonucleotide, primary screen (AID 1185)
Conditions: Hoxa13:DNA binding, 15 min, higher = more signal, called active from +8 up or from −8 down
For CCOC(=O)[C@H](Cc1ccccc1)NC(=O)CCC1CC(OC(=O)NCc2cccc3ccccc23)CC2(CCCC(COC(=O)NCCc3ccccc3OC)O2)O1 (stereo partly specified), the z-score was -0.95 (inactive). For C#CCCCON=C1[C@H]2CCn3c(=O)n(Cc4cc5c(cc4Cl)OCO5)c(=O)n3[C@H]2[C@H](O)[C@@H]2O[C@H]12, the z-score was -0.911 (inactive). In the case of CC1(C)O[C@H]2O[C@H]([C@H](O)CON=C3[C@H]4CCn5c(=O)n(-c6ccccc6)c(=O)n5[C@H]4[C@H](O)[C@@H]4O[C@H]34)[C@H](O)[C@H]2O1, the z-score is reported as -0.437 (inactive). With O=C1C[C@@H](O)[C@@H](O)[C@@H]2[C@@H]3C(=O)N(C4CCCCC4)C(=O)[C@@H]3CC[C@@H]12 the z-score was 0.136 (inactive). For O=C(NN=C1C[C@@H](O)[C@@H](O)[C@@H]2[C@@H]3C(=O)N(Cc4ccccc4)C(=O)[C@@H]3CC[C@H]12)OCc1ccccc1, the z-score was -0.2 (inactive). For CO[C@@H]1[C@H](O)CO[C@H]1C=Cc1ccccc1, the z-score was -3.28 (inactive). With COC(=O)C1=C(C)N(Cc2ccccc2)C2=C3C(=O)OCC[C@@H]3[C@@](O)(C(=O)OC)C(=O)N2[C@@H]1c1ccccc1 the z-score was -0.987 (inactive). In the case of CO[C@@H]1C=CCC(=O)N[C@@H](C)C(=O)OC[C@@H](NS(=O)(=O)c2ccc(C)cc2)[C@H](C)C=CCC(=O)OC[C@H]1C, the z-score is reported as -1.06 (inactive). In the case of O=C(NN=C1C[C@@H](O)[C@@H](O)[C@@H]2[C@@H]3C(=O)N(c4ccc(F)cc4F)C(=O)[C@@H]3CC[C@H]12)OCc1ccccc1, the z-score is reported as -5.87 (inactive). In the case of CC(C)=CCCC(C)=CCON=C1C[C@@H](O)[C@@H](O)[C@@H]2[C@@H]3C(=O)N(C4CCCCC4)C(=O)[C@@H]3CC[C@H]12, the z-score is reported as -0.469 (inactive). With O=C1[C@H]2CCn3c(=O)n(-c4ccccc4)c(=O)n3[C@H]2[C@H](O)[C@@H]2O[C@H]12 the z-score was -0.418 (inactive). With COC(=O)C(C(=O)OC)C1CCCC(=O)C1 (stereo unspecified) the z-score was -0.243 (inactive). For COc1ccc(OC[C@H]2CN3[C@@H](CC[C@@H](C)[C@@H]3c3ccc(Br)cc3)C(=O)O2)cc1, the z-score was -0.626 (inactive). In the case of CC(CCN1CCCc2nc(C)c(C)cc21)=NO[C@H](C)c1cn([C@@H]2COC[C@H]2O)nn1, the z-score is reported as -6.65 (inactive). With C#CCCCON=C1C[C@@H](O)[C@@H](O)[C@@H]2[C@@H]3C(=O)N(C4CCCCC4)C(=O)[C@@H]3CC[C@@H]12 the z-score was -4.64 (inactive). For O=C1C2=CC[C@H]3C(=O)N(Cc4ccccc4)C(=O)[C@H]3[C@H]2[C@H](O)[C@@H]2O[C@H]12, the z-score was -5.55 (inactive). With C[C@H]1CC[C@@H](C(=O)O)N[C@@H]1c1ccc(C#Cc2ccccc2)cc1 the z-score was -2.16 (inactive). In the case of COC(=O)[C@H](C)NC(=O)CCC1CC(OC(=O)NCc2ccc3c(c2)OCO3)CC2(CCCC(COC(=O)NCCC(C)C)O2)O1 (stereo partly specified), the z-score is reported as -6.3 (inactive). For CC(C)[C@@H](OCc1ccccc1)[C@H](C)C=NO[C@@H](C)c1cn([C@H](CO)Cc2ccccc2)nn1, the z-score was -5.22 (inactive). With CC#CCOCCC=C1c2ccccc2[C@@H](OC)[C@@H]1C the z-score was -3 (inactive). For CC(C)(C)N1C(=O)[C@H]2[C@H]3[C@H](O)[C@H](O)CC(=NOC[C@@H](O)COCc4ccco4)[C@@H]3CC[C@H]2C1=O, the z-score was -2.78 (inactive). For CCOC(=O)[C@H](Cc1ccccc1)NC(=O)CCC1CC(OC(=O)NCc2ccc3c(c2)OCO3)CC2(CCCC(COC(=O)NCCOC)O2)O1 (stereo partly specified), the z-score was -3.78 (inactive). With CO[C@@H]1COC(=O)CC=C[C@H](C)[C@H](OC)COC(=O)[C@@H]2CCCN2C(=O)CC=C[C@H]1C the z-score was -1.11 (inactive). With CC(C)=CCCC(C)=CCON=C1C[C@@H](O)[C@@H](O)[C@@H]2[C@@H]3C(=O)N(Cc4ccc5c(c4)OCO5)C(=O)[C@@H]3CC[C@H]12 the z-score was -4.72 (inactive). With O=C1CCCC=C1C(O)COCc1ccccc1 (stereo unspecified) the z-score was -3.62 (inactive). In the case of CC(C)(C)N1C(=O)[C@H]2[C@H]3[C@H](O)[C@H](O)CC(=NNC(=O)OCc4ccccc4)[C@@H]3CC[C@H]2C1=O, the z-score is reported as 0.408 (inactive). In the case of O=C1C2=CC[C@H]3C(=O)N(c4ccc(F)cc4F)C(=O)[C@H]3[C@H]2[C@H](O)[C@@H]2O[C@H]12, the z-score is reported as -0.318 (inactive). In the case of CC(CCN1CCCc2nc(C)c(C)cc21)=NO[C@@H](C)c1cn([C@H](CO)Cc2ccccc2)nn1, the z-score is reported as -0.829 (inactive). With CCOC(=O)[C@H](CC(C)C)NC(=O)CCC1CC(OC(=O)NCc2ccc3c(c2)OCO3)CC2(CCCC(COC(=O)NCCOC)O2)O1 (stereo partly specified) the z-score was -5.34 (inactive). For COCCNC(=O)OCC1CCCC2(CC(OC(=O)NCc3cccc4ccccc34)CC(CCC(=O)N[C@@H](C)C(=O)OC)O2)O1 (stereo partly specified), the z-score was -3.88 (inactive). In the case of COC(=O)CC=C[C@@H](C)[C@@H](C=NOC(C)CN1CCCCc2nc(C)c(C)cc21)NS(=O)(=O)c1ccc(C)cc1 (stereo partly specified), the z-score is reported as -0.327 (inactive). In the case of CCOC(=O)[C@H](CC(C)C)NC(=O)CCC1CC(OC(=O)NCc2ccc3c(c2)OCO3)CC2(CCCC(COC(=O)NCCOc3ccccc3)O2)O1 (stereo partly specified), the z-score is reported as -6.24 (inactive). For CCN1C(=O)[C@H]2[C@H]3[C@H](O)[C@H](O)CC(=NO[C@H](C)c4cn([C@H](CO)Cc5ccccc5)nn4)[C@@H]3CC[C@H]2C1=O, the z-score was -2.36 (inactive). In the case of C=CC[C@@H]1C=CC(ON=C(C)C)[C@@H](CO)O1 (stereo partly specified), the z-score is reported as 2.62 (inactive). For CCOC(=O)[C@H](CC(C)C)NC(=O)CCC1CC(OC(=O)NCc2ccc3c(c2)OCO3)CC2(CCCC(COC(=O)NCCc3ccccc3OC)O2)O1 (stereo partly specified), the z-score was -3.78 (inactive). With COC(=O)[C@H](Cc1ccccc1)NC(=O)[C@@H](C)CO the z-score was 1.16 (inactive).
